Results on 7 compounds are retold here after PubChem BioAssay (NCI).

Holding throughout (test): NCI-60 one-dose screen, 48 h (100 = growth as untreated, 0 = no growth, -100 = all killed)
Holding throughout (details): 10 µM unless noted

The subject of assay [1] is HCT-15 colon.
Assay [2] concerns HT29 colon.
Assay [3] relates to SNB-75 CNS.
Assay [4] has as its system SNB-19 CNS.
Assay [5] has as its system U251 CNS.
Assay [6] concerns PC-3 prostate.
Assay [7] relates to SK-MEL-5 melanoma.
The test system of assay [8] is UACC-62 melanoma.
Assay [9] relates to LOX IMVI melanoma.
Assay [10] concerns SK-MEL-28 melanoma.
In assay [11] the test system is EKVX NSCLC.
Assay [12] has as its system SN12C renal.
The test system of assay [13] is UO-31 renal.
Assay [14] has as its system TK-10 renal.
Assay [15] relates to ACHN renal.
The subject of assay [16] is CAKI-1 renal.
Assay [17] deals with A498 renal.
Assay [18] relates to HL-60(TB) leukemia.
Assay [19] relates to CCRF-CEM leukemia.
In assay [20] the test system is SK-MEL-2 melanoma.

Values joined by “and” are separate entries in the source; they are usually repeats but may differ in a detail not shown here. Identical values can stand only once. Compounds without any hit were thinned out: in the full panel of roughly 83,000, 20% have a hit.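 For each line, cells grew in 96-well plates with the test compound present at a single concentration for 48 hours.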 Values without a mark were called inactive. Active and inactive are the calls of the source. How the source made its calls: active means growth percent below 10; inactive means the rest.

Regarding `Cc1cc[c-]cc1.Fc1c[c-]c(-c2ccccn2)c(F)c1.N#CCC[PH+](CCC#N)c1ccccc1.[Pt+2]`, the growth in assay [1] is 22.1%; in [2], 37.2%; in assay [3], 49.9%; in assay [4] it was 62.3%; in assay [5], 56.9%; in [6], 29.4%. For the same compound, the growth in assay [7] is 68.6%; in assay [8], 9.83% (active); in [9], -2.55% (active); in assay [10], 42.7%; in assay [11], 56.8%; in [12], 23.9%. The growth was 24.7% in assay [13]; 106% in assay [14]; 6.91% (active) in assay [15]; 14.8% in assay [16]; 52.3% in [17]; 2.54% (active) in assay [18]. For the same compound, the growth in assay [19] is 10%.

Consider `CCOC(=O)P(=O)(OCC)OCC`, for which the growth in [1] is 101%; in assay [2], 102%; in [3], 115%; in assay [4] it was 97.9%; in [5], 109%; in assay [6] it was 92.5%. Further, the growth in assay [7] is 107%; in assay [8], 96.9%; in [9] it was 91.6%; in assay [10], 106%; in [11], 124%; in assay [12], 101%. In addition, the growth in assay [13] was 92.3%; in assay [14], 107%; in [15], 105%; in assay [16], 119%; in assay [17], 102%; in assay [19], 118%.

As for `CCCCOCCOP(=O)(OCCOCCCC)OCCOCCCC`, the growth in [1] was 101%; in [2] it was 104%; in assay [3], 103%; in [4], 98%; in [5], 106%; in assay [6], 103%. The growth in assay [7] was 99.1%; in [8], 93.7%; in [9], 91.7%; in assay [10] it was 117%; in assay [11], 97.7%; in [13], 100%. Moreover, the growth is 96.1% in assay [14]; 102% in [15]; 98% in assay [16]; 89.1% in assay [17]; 84.1% in assay [18]; 110% in assay [19].

As for `Cc1cc(N)ccc1N`, the growth was 105% in [1]; 109% in assay [2]; 92.3% in assay [3]; 102% in assay [4]; 93.2% in assay [5]; 87.6% in assay [6]. The growth in [7] was 97.2%; in assay [8], 103%; in assay [9], 98.3%; in [10] it was 107%; in assay [20] it was 104%; in [13], 88.7%. The growth is 126% in assay [14]; 97% in assay [15]; 97.9% in [16]; 79.2% in assay [17]; 100% in assay [18]; 69.3% in [19].

Turning to `CC(C)c1cccc(C(C)C)c1O`, the growth in assay [1] is 99.1% and 107%; in [2], 99.4% and 102%; in assay [3] it was 109% and 81.4%; in assay [4], 123% and 94%; in [5] it was 97.2% and 99.7%; in assay [6], 99.7% and 93.8%. Further, the growth in assay [7] is 110%; in [8] it was 118% and 92.1%; in assay [9], 96.9% and 105%; in [10], 115% and 104%; in [11], 101% and 94.5%; in assay [12] it was 108% and 104%. In addition, the growth is 88% in assay [13]; 116% and 94.6% in [14]; 104% and 105% in [15]; 95.1% and 88.4% in [16]; 97.9% and 85.9% in assay [18]; 107% and 90.6% in assay [19].

Take `C[N+]1(CC#CC[N+]2(C)CCCC2)CCCC1`: the growth in assay [1] was 103%; in [2], 101%; in [3], 88.4%; in assay [4] it was 104%; in assay [5], 107%; in assay [6] it was 92.7%. Besides, the growth was 101% in assay [7]; 99.9% in [8]; 93.6% in assay [9]; 111% in assay [10]; 97.5% in [11]; 94.4% in assay [13]. Also, the growth in assay [14] is 96.3%; in assay [15], 108%; in [16] it was 97.1%; in assay [18], 94.1%; in [19], 107%.

Take `CN(C)c1ccc(N)cc1`: the growth in [1] was 106% and 83.6%; in assay [2], 102% and 37.4%; in assay [3], 83.4% and 62.8%; in assay [4], 99.5% and 47.8%; in assay [5] it was 98.2% and 17.5%; in [6] it was 81.3% and 50.8%. Also, the growth was 96.4% and 44.5% in assay [7]; 89% and 43.3% in [8]; 94.2% and 27.2% in [9]; 115% and 73.2% in assay [10]; 96.2% and 32.4% in assay [11]; 96.2% and 64.7% in assay [12]. Further, the growth is 75% in [13]; 117% and 26.5% in [14]; 99.5% and 64.9% in [15]; 78.2% in assay [16]; 108% and 62.7% in [17]; 95.1% and 38.5% in assay [18]. Moreover, in assay [19], the growth was 87.5% and 36%.
